Laboratory results taken from PubChem BioAssay AID1159580 (chemical genetic matrix, 2015).
Where “and” joins values, the source holds several entries; their conditions need not be identical. Identical values can stand only once. About 2,000 (36%) of roughly 5,500 compounds were called active. Roughly 18% stayed inconclusive and do not appear here. Cut-off read from the data, not from the text of the source: active = normalized growth mostly below about 0.91 (no sharp cut-off); inconclusive = no clear call, values can overlap the other calls; inactive = mostly above about 0.92. This is one part of the list.

Test: chemical genetic growth profiling, strain panel (AID 1159580);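 note: tested at 20 µM; growth read once vehicle control cultures reached saturation at 30 °C; 1 = growth at the plate median or of vehicle wells; lower values mean less growth of the strain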
Conditions: S. cerevisiae deletion strains, growth OD

Measured: normalized growth

CCCCOc1ccc(CC(=O)NO)cc1
inactive: locus YAL021C, strain ccr4, hits give low values 0.987 | locus YAL026C, strain drs2, hits give low values 0.983 | locus YAL030W, strain snc1, hits give low values 1 | locus YBL061C, strain skt5, hits give low values 0.996 | locus YBR009C, strain hhf1, hits give low values 0.953 | locus YBR021W, strain FUR4, hits give low values 1.02 | locus YBR023C, strain chs3, hits give low values 0.993 | locus YBR171W, strain sec66, hits give low values 0.98 | locus YBR229C, strain ROT2, hits give low values 1 | locus YBR231C, strain swc5, hits give low values 0.988 | locus YBR279W, strain paf1, hits give low values 1 | locus YCL011C, strain gbp2, hits give low values 0.99 | locus YCL016C, strain dcc1, hits give low values 0.967 | locus YCL029C, strain bik1, hits give low values 1 | locus YCL061C, strain MRC1, hits give low values 1.01 | locus YCL069W, strain vba3, hits give low values 0.973 | locus YCR088W, strain abp1, hits give low values 1 | locus YDL005C, strain med2, hits give low values 0.994 | locus YDL035C, strain GPR1, hits give low values 0.977 | locus YDL040C, strain nat1, hits give low values 0.998 | locus YDL074C, strain BRE1, hits give low values 0.964 | locus YDL101C, strain DUN1, hits give low values 0.99 | locus YDL134C, strain PPH21, hits give low values 0.965 | locus YDL185W, strain tfp1, hits give low values 1 | locus YDL192W, strain arf1, hits give low values 1.01 | locus YDR001C, strain nth1, hits give low values 0.991 | locus YDR069C, strain doa4, hits give low values 1 | locus YDR101C, strain arx1, hits give low values 0.988 | locus YDR137W, strain rgp1, hits give low values 0.857 | locus YDR150W, strain NUM1, hits give low values 0.992 | locus YDR159W, strain sac3, hits give low values 0.96 | locus YDR162C, strain NBP2, hits give low values 0.99 | locus YDR195W, strain ref2 0.94 | locus YDR297W, strain sur2, hits give low values 0.992 | locus YDR318W, strain mcm21, hits give low values 1.01 | locus YDR334W, strain swr1, hits give low values 1.02 | locus YDR335W, strain msn5, hits give low values 1.01 | locus YDR388W, hits give low values 1 | locus YDR392W, strain spt3, hits give low values 0.935 | locus YDR502C, strain sam2, hits give low values 0.997 | locus YEL003W, strain gim4, hits give low values 0.97 | locus YEL037C, strain rad23, hits give low values 0.993 | locus YEL061C, strain CIN8 (second series), hits give low values 0.994 | locus YEL061C, strain CIN8, hits give low values 0.996 | locus YER015W, strain faa2, hits give low values 1 | locus YER016W, strain bim1, hits give low values 0.997 | locus YER110C, hits give low values 1.02 | locus YER111C, strain swi4, hits give low values 0.996 | locus YER155C, strain BEM2 (second series), hits give low values 0.939 | locus YER155C, strain BEM2, hits give low values 0.994 | locus YER167W, strain BCK2, hits give low values 0.989 | locus YFR010W, strain ubp6, hits give low values 0.999 | locus YGL078C, strain dbp3, hits give low values 1 | locus YGL086W, strain mad1, hits give low values 1 | locus YGL167C, strain pmr1, hits give low values 1.01 | locus YGL173C, strain kem1, hits give low values 1.02 | locus YGL227W, strain vid30, hits give low values 0.993 | locus YGL240W, strain doc1, hits give low values 0.997 | locus YGL248W, strain PDE1, hits give low values 0.965 | locus YGL253W, strain hxk2, hits give low values 0.975 | locus YGR078C, strain PAC10, hits give low values 0.957 | locus YGR135W, strain pre9, hits give low values 1 | locus YGR229C, strain SMI1, hits give low values 0.916 | locus YGR252W, strain gcn5, hits give low values 0.878 | locus YHR013C, strain ard1, hits give low values 0.978 | locus YHR027C, strain rpn1, hits give low values 1.01 | locus YHR030C, strain SLT2, hits give low values 0.994 and 1.05 | locus YHR079C, strain IRE1 (second series), hits give low values 1.01 | locus YHR079C, strain IRE1, hits give low values 1 | locus YHR094C, strain hxt1, hits give low values 1 | locus YHR129C, strain ARP1, hits give low values 0.994 | locus YHR142W, strain chs7, hits give low values 0.961 | locus YHR200W, strain rpn10, hits give low values 1.01 | locus YIL066C, strain RNR3, hits give low values 0.915 | locus YIL073C, strain SPO22, hits give low values 0.974 | locus YIL125W, strain kgd1, hits give low values 0.997 | locus YIR030C, strain dcg1, hits give low values 1 | locus YJL092W, strain hpr5, hits give low values 0.997 | locus YJL095W, strain BCK1 (second series), hits give low values 1 | locus YJL095W, strain BCK1, hits give low values 0.959 and 1.01 | locus YJL115W, strain asf1, hits give low values 1 | locus YJL129C, strain trk1, hits give low values 0.966 | locus YJL134W, strain LCB3, hits give low values 0.996 | locus YJL154C, strain vps35, hits give low values 0.997 | locus YJL164C, strain tpk1, hits give low values 0.985 | locus YJL166W, strain qcr8, hits give low values 0.922 | locus YJL168C, strain set2, hits give low values 1 | locus YJL187C, strain SWE1 (second series), hits give low values 0.991
